# Test results taken from PubChem BioAssay AID651599 (National Center for Advancing Translational Sciences (NCATS), 2012).
# Records with an inconclusive call do not appear. Unmarked numbers belong to inactive results. Activity calls are given as the source filed them. The call rests on the fitted dose curve; in most records, active means well fitted inhibition curve with a large enough effect; inconclusive means small, poorly fitted or top-dose-only effect; inactive means no such curve, though single readings can be large or run the other way.
# Target: Tumor susceptibility gene 101 protein (Homo sapiens) (UniProt Q99816)
# Test: qHTS Assay for Iinhibitors of HIV-1 Budding by Blocking the Interaction of PTAP/TSG101: Hit Validation in TR assay
# Details: Tsg101 binding domain + Texas Red-labeled PTAP peptide, fluorescence polarization, 20 min; series mostly up to 57.5 µM; activity change, negative = inhibition: at the top concentration
# Procedure, shortened: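 Fluorescence polarization: Tsg101 binding domain (10 uM final) with Texas Red-labelled PTAP peptide (50 nM final) in HEPES pH 7.5, 0.15 M NaCl, Tween 20, EDTA, TCEP; 20 min binding at room temperature after compound addition.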
# On the % scale 0 is the no-effect control and ±100 the full control effect; potency means the concentration at half of the fitted maximal effect.
# Sequence of Tumor susceptibility gene 101 protein (Homo sapiens) (Q99816 whole entry, looked up): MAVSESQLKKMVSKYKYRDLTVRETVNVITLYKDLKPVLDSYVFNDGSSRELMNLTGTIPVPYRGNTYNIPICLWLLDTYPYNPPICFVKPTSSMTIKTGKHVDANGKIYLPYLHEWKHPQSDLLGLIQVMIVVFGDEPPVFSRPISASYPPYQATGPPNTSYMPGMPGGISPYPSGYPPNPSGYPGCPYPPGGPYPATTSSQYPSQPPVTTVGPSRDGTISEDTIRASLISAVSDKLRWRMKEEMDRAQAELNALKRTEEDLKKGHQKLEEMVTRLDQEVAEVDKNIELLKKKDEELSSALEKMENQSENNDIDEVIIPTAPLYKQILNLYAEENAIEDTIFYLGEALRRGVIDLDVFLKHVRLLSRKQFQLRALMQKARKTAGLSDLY
Compound,"activity change, negative = inhibition",Potency
NC(=O)CSc1nc2c(sc3ccccc32)c(=O)n1CCCC(=O)NCC1CCCO1 (centres undefined),-27.5%,
CCCN1C(=O)/C(=C\C=C2\N(CC)c3ccccc3C2(C)C)SC1=S,4.53%,
COc1cccc2c1C(=O)c1c(O)c3c(c(O)c1C2=O)C[C@@](O)(C(=O)CO)C[C@@H]3OC1CC(N)C(O)C(C)O1 (some centres undefined),20.3%,
O=C(Cc1nc2ccccc2[nH]c1=O)c1ccccc1,-8.07%,
Cc1nc(Cl)c2c(n1)NC1=C(O2)C(=O)CCC1,22%,
CCCCCCN1C=CC=C/C1=C/C=C(C#N)C#N,39.2%,
CCN1CCc2c(sc(NC(=O)Nc3ccc(Cl)c(Cl)c3)c2C(N)=O)C1,-11.9%,
Cc1ccc(/C=C/C(=O)Nc2ccc(S(=O)(=O)Nc3onc(C)c3C)cc2)cc1,-1.09%,
COc1ccc2ccccc2c1C(O)c1nccn1C (centres undefined),-39.1%,
Cc1ccccc1N1C(=O)c2cccc3c(N(C)CCO)ccc(c23)C1=O,,32.6 µM (active)
CCc1ccc[n+](-c2[nH]c(=O)sc2/C=N/NC([S-])=Nc2ccccc2)c1,-11.3%,
CCCCNc1ccc2c3c(cccc13)C(=O)N(CCCC)C2=O,-13.2%,
O=S(=O)(Nc1nc2n(n1)C(c1ccccc1)C=C(c1ccc(Cl)cc1)N2)c1ccccc1 (centres undefined),39.5%,
CCOc1cc(/C=C(\C#N)c2nc(-c3cccs3)c(NC(C)=O)s2)ccc1O,-11.2%,
O=C(NCc1cccc(F)c1)c1cccc2c1C(=O)c1ccc(N3CCCC3)cc1S2(=O)=O,33.2%,
O=c1[nH]c(-[n+]2ccccc2)c(/C=N/NC([S-])=Nc2ccccc2)s1,6.15%,
S=C(NCc1ccccc1)Nc1cccc(Cl)c1,-0.728%,
Nc1ccc2nc3c(=O)n(C4CCCCC4)c(=O)[nH]c3nc2c1,-0.548%,
COC(=O)C[C@H]1c2cc(F)ccc2S(=O)(=O)N1c1ccccc1,-24.1%,
CCN(c1ccc(N=Cc2c(O)n(Cc3ccc(OC)cc3)c(=O)c3ccccc23)cc1)C(C)C,-9.69%,

Compound,"activity change, negative = inhibition",Potency
CC1=CC(=C(C#N)c2nc3ccccc3s2)C=C(C)N1c1ccc(F)cc1F,24.7%,
COc1ccc(-n2nc(C(=O)Nc3ccc(OC)c(OC)c3)c3c4ccccc4n(C)c3c2=O)cc1,-9.28%,
COc1ccc2nc3ccccc3nc2c1NC(=O)c1ccc(Cl)cc1Cl,-19.7%,
Cc1ccc[n+](-c2nc([O-])sc2/C=N/Nc2ccc([N+](=O)[O-])cc2)c1,11.8%,
COc1ccc(NC(=O)c2cccc(-c3ccc(O)cc3)c2)cn1,-20.6%,
Cc1n[nH]c(C)c1N1C(=O)c2cccc3c(N4CCCCCC4)ccc(c23)C1=O,5.79%,
Cc1cccc(N=Nc2c(O)[nH]c3ccc(F)cc23)c1,-2.4%,
CCCCCOc1ccc(/C=c2\sc3nc(=O)c(-c4ccccc4)nn3c2=O)cc1OC,-7.79%,
CCOC(=O)c1ccc(NC(=O)CSc2nc(-c3cccs3)cc(C(F)(F)F)c2C#N)cc1,-13.1%,
COc1cccc(NC(=O)/C(C#N)=C/c2ccc(-c3ccc(C)cc3)o2)c1,21.1%,
COc1ccc(Nc2nc(-c3cccnc3)nc3ccccc23)cn1,23.8%,
CCSC1=NSC2=NC(=O)/C(=C\c3coc4ccccc4c3=O)C(=N)N12,-19.1%,
O=C1Nc2ccc(F)cc2C12Nc1ccccc1-c1nnc(SCc3ccccc3F)nc1O2 (centres undefined),235%,
CC(C)CCN1C(=O)c2cccc3c(N)ccc(c23)C1=O,-6.02%,
O=C(N/N=C/c1ccccc1Cl)c1[nH]c2ccc(Br)cc2c1-c1ccccc1,-8.23%,
CCOC(=O)C1CCCN(c2nc3ccccc3nc2C(C#N)C(=O)NCc2ccccc2)C1 (centres undefined),3.32%,
O=C(CCl)N1c2ccccc2Oc2ccc3ccccc3c21,-7.01%,
ClCc1nc2ccccc2n1Cc1ccccc1,2.36%,
O=C(/C=C/c1ccc(Cl)cc1Cl)c1nc2ccccc2[nH]1,1.89%,
